Measurements published in PubChem BioAssay (NCI).
The panel holds about 83,000 compounds, 20% with a hit somewhere; the sample as a whole holds those more often.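 Single-concentration screen, 48 h exposure, 96-well plates. Endpoint: percent growth. Below 10 = active.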 Unmarked numbers belong to inactive results. Activity calls are given as the source filed them.

System: EKVX NSCLC
Test: NCI-60 one-dose screen, 48 h (100 = growth as untreated, 0 = no growth, -100 = all killed)
Conditions: 10 µM unless noted

**Q.** How did the growth turn out when `CN(C)Cc1ccccn1` was run?
**A.** 99.5%

**Q.** `CCNCC(C)(C)O` was tested. Which growth did it give?
**A.** 99.6%

**Q.** How did the growth turn out when `CCOS(=O)(=O)c1ccc([N+](=O)[O-])cc1` was run?
**A.** 110%

**Q.** How did the growth turn out when `CCCCCCCCCCCCSC1=C(Cl)C(=O)C(OC)=C(OC)C1=O` was run?
**A.** 37.9%

**Q.** Which growth does the source give for `CN(C(=S)S(=O)(=O)C12CC3CC(CC(C3)C1)C2)c1ccccc1` here?
**A.** 104%

**Q.** For `N#Cc1ccc2nc[nH]c2c1`, which growth is on record?
**A.** 104%

**Q.** Which growth does the source give for `CCCCCC#CC(=O)O` here?
**A.** 99.8%

**Q.** For `CC(=O)C1C(=O)C(=O)N(c2ccc(Cl)c(Cl)c2)C1=O` (centres undefined), which growth is on record?
**A.** 92.1%

**Q.** With `CC(C)OCC(CCl)OC(=O)Nc1ccccc1` (centres undefined) as the compound, how does the growth read?
**A.** 104%

**Q.** `COc1ccc(C(=O)/C(=N/Nc2ccccc2)c2ccc(OC)cc2)cc1` was tested. Which growth did it give?
**A.** 91.7%

**Q.** Which growth does the source give for `Cc1cc(Nc2ccc3c(c2)OCO3)c2cc3c(cc2n1)OCO3` here?
**A.** 44.9%

**Q.** Which growth does the source give for `NC(=O)N1CCOCC1` here?
**A.** 108%

**Q.** Which growth does the source give for `CC(=O)Nc1ccc(O)c(C)c1` here?
**A.** 112%

**Q.** How did the growth turn out when `COc1cccc2c1Cc1ccccc1-2` was run?
**A.** 102%

**Q.** `C=COC(=O)CCOCC(CC)CCCC` (centres undefined) was tested. Which growth did it give?
**A.** 110%

**Q.** `N#C/C(=C\c1ccc(C#N)cc1)C(=O)c1ccccc1` was tested. Which growth did it give?
**A.** 109%

**Q.** For `Cc1cccc(C)c1NC(=S)/N=C\c1c(O)[nH]c(=O)[nH]c1=O`, which growth is on record?
**A.** 77.3%

**Q.** How did the growth turn out when `COc1ccc(C(=O)C(=O)c2ccccc2)cc1` was run?
**A.** 102%

**Q.** Which growth does the source give for `O=C1CSc2ccccc2N1` here?
**A.** 97%

**Q.** `Cc1c(Cl)cccc1NC(=S)NC(=O)c1ccccc1` was tested. Which growth did it give?
**A.** 71.6%

**Q.** For `CC(c1ccccc1)N(C)C` (centres undefined), which growth is on record?
**A.** 122%

**Q.** For `CCOC(=O)/C(O)=C(\C=N\C(=S)Nc1ccc(Cl)c(Cl)c1)C(=O)OCC`, which growth is on record?
**A.** 82.8%

**Q.** Which growth does the source give for `CCC(=O)C1C(=O)c2ccccc2C1=O` here?
**A.** 82.6%

**Q.** How did the growth turn out when `CCCCCCCCCc1ccc(OC(C)=O)cc1` was run?
**A.** 108%

**Q.** For `Nc1ncnc(Nc2ccc(C(F)(F)F)cc2)n1`, which growth is on record?
**A.** 99.7%

**Q.** Which growth does the source give for `CCOP(=O)(OCC)/C(=C\N1C(=O)CC(=O)NC1=S)C(=O)OC` here?
**A.** 98.9%

**Q.** For `C=CCOc1ccc(Cl)cc1Cl`, which growth is on record?
**A.** 103%

**Q.** `NNC(=O)N/N=C1\C(=O)N(c2nccs2)C(=O)C(=O)C1c1nc2ccccc2s1` (centres undefined) was tested. Which growth did it give?
**A.** 84.8%

**Q.** For `Cc1cc(Cl)cc(Cc2cc(Cl)cc(C)c2O)c1O`, which growth is on record?
**A.** 53.9%

**Q.** `C=CCN1CCCC1=O` was tested. Which growth did it give?
**A.** 96.8%

**Q.** `COc1cc(C(=O)O)c(O)c(C(C)(C)C)c1` was tested. Which growth did it give?
**A.** 102%

**Q.** With `CC(=O)OCC1OC(n2cnc3c(=S)nc(N)[nH]c32)C(OC(C)=O)C1OC(C)=O` (centres undefined) as the compound, how does the growth read?
**A.** 83.9%

**Q.** With `CCC(=O)Oc1ccc2ccccc2c1` as the compound, how does the growth read?
**A.** 95.7%

**Q.** Which growth does the source give for `CCOC(=O)C(=O)CC(=O)c1ccccc1` here?
**A.** 97.4%

**Q.** For `Cc1ccc(NCN2C(=O)c3ccccc3C2=O)c(C)n1`, which growth is on record?
**A.** 106%

**Q.** For `CC(C)c1ncc([N+](=O)[O-])n1C`, which growth is on record?
**A.** 126%

**Q.** How did the growth turn out when `O=C(O)c1c[nH]c2ccccc2c1=O` was run?
**A.** 103%

System: SN12C renal
Test: as above
Conditions: 10 µM unless noted

**Q.** With `CN(C)Cc1ccccn1` as the compound, how does the growth read?
**A.** 100%

**Q.** Which growth does the source give for `CCNCC(C)(C)O` here?
**A.** 101%

**Q.** With `CCOS(=O)(=O)c1ccc([N+](=O)[O-])cc1` as the compound, how does the growth read?
**A.** 101%

**Q.** Which growth does the source give for `CCCCCCCCCCCCSC1=C(Cl)C(=O)C(OC)=C(OC)C1=O` here?
**A.** 24.5%

**Q.** How did the growth turn out when `CN(C(=S)S(=O)(=O)C12CC3CC(CC(C3)C1)C2)c1ccccc1` was run?
**A.** 90.4%

**Q.** Which growth does the source give for `N#Cc1ccc2nc[nH]c2c1` here?
**A.** 110%

**Q.** Which growth does the source give for `CCCCCC#CC(=O)O` here?
**A.** 105%

**Q.** For `CC(=O)C1C(=O)C(=O)N(c2ccc(Cl)c(Cl)c2)C1=O` (centres undefined), which growth is on record?
**A.** 97.4%

**Q.** Which growth does the source give for `CC(C)OCC(CCl)OC(=O)Nc1ccccc1` (centres undefined) here?
**A.** 96.7%

**Q.** Which growth does the source give for `COc1ccc(C(=O)/C(=N/Nc2ccccc2)c2ccc(OC)cc2)cc1` here?
**A.** 91.5%

**Q.** Which growth does the source give for `Cc1cc(Nc2ccc3c(c2)OCO3)c2cc3c(cc2n1)OCO3` here?
**A.** 47%

**Q.** For `NC(=O)N1CCOCC1`, which growth is on record?
**A.** 109%

**Q.** Which growth does the source give for `CC(=O)Nc1ccc(O)c(C)c1` here?
**A.** 102%

**Q.** `COc1cccc2c1Cc1ccccc1-2` was tested. Which growth did it give?
**A.** 108%

**Q.** For `C=COC(=O)CCOCC(CC)CCCC` (centres undefined), which growth is on record?
**A.** 104%

**Q.** Which growth does the source give for `N#C/C(=C\c1ccc(C#N)cc1)C(=O)c1ccccc1` here?
**A.** 95.7%

**Q.** With `Cc1cccc(C)c1NC(=S)/N=C\c1c(O)[nH]c(=O)[nH]c1=O` as the compound, how does the growth read?
**A.** 98.5%

**Q.** `COc1ccc(C(=O)C(=O)c2ccccc2)cc1` was tested. Which growth did it give?
**A.** 98.7%

**Q.** With `O=C1CSc2ccccc2N1` as the compound, how does the growth read?
**A.** 100%

**Q.** With `Cc1c(Cl)cccc1NC(=S)NC(=O)c1ccccc1` as the compound, how does the growth read?
**A.** 98.6%

**Q.** With `CC(c1ccccc1)N(C)C` (centres undefined) as the compound, how does the growth read?
**A.** 99.7%

**Q.** Which growth does the source give for `CCOC(=O)/C(O)=C(\C=N\C(=S)Nc1ccc(Cl)c(Cl)c1)C(=O)OCC` here?
**A.** 93.4%

**Q.** With `CCC(=O)C1C(=O)c2ccccc2C1=O` as the compound, how does the growth read?
**A.** 109%

**Q.** How did the growth turn out when `CCCCCCCCCc1ccc(OC(C)=O)cc1` was run?
**A.** 99.6%

**Q.** How did the growth turn out when `Nc1ncnc(Nc2ccc(C(F)(F)F)cc2)n1` was run?
**A.** 99.8%

**Q.** How did the growth turn out when `CCOP(=O)(OCC)/C(=C\N1C(=O)CC(=O)NC1=S)C(=O)OC` was run?
**A.** 101%

**Q.** `C=CCOc1ccc(Cl)cc1Cl` was tested. Which growth did it give?
**A.** 105%

**Q.** For `NNC(=O)N/N=C1\C(=O)N(c2nccs2)C(=O)C(=O)C1c1nc2ccccc2s1` (centres undefined), which growth is on record?
**A.** 96%

**Q.** Which growth does the source give for `Cc1cc(Cl)cc(Cc2cc(Cl)cc(C)c2O)c1O` here?
**A.** 2.59% (active)

**Q.** For `C=CCN1CCCC1=O`, which growth is on record?
**A.** 94.2%

**Q.** `COc1cc(C(=O)O)c(O)c(C(C)(C)C)c1` was tested. Which growth did it give?
**A.** 103%

**Q.** With `CC(=O)OCC1OC(n2cnc3c(=S)nc(N)[nH]c32)C(OC(C)=O)C1OC(C)=O` (centres undefined) as the compound, how does the growth read?
**A.** 97.4%

**Q.** With `CCC(=O)Oc1ccc2ccccc2c1` as the compound, how does the growth read?
**A.** 91%

**Q.** Which growth does the source give for `CCOC(=O)C(=O)CC(=O)c1ccccc1` here?
**A.** 100%

**Q.** For `Cc1ccc(NCN2C(=O)c3ccccc3C2=O)c(C)n1`, which growth is on record?
**A.** 111%

**Q.** How did the growth turn out when `CC(C)c1ncc([N+](=O)[O-])n1C` was run?
**A.** 109%

**Q.** `O=C(O)c1c[nH]c2ccccc2c1=O` was tested. Which growth did it give?
**A.** 103%
